Calls of active or inactive are those of the source.

This passage reports composite z-score and z-score results from PubChem BioAssay.

A short description of experiment [1]: small molecules captured by biotinylated probe aFSTL3 – biochemical, small-molecule microarray, fluorescence 635/667, stem cell growth factor project, primary screen (AID 1064).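 Also: measures binding of the biotinylated anti-FSTL3 antibody to printed compounds.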 The settings on record: higher = more signal.
A short description of experiment [2]: binders from COS7 lysate, DM2A8 probe, primary screen, torsin A project, cell lysate, small-molecule microarray, fluorescence 635/667 (AID 1065). Particulars: higher = more signal, COS7 lysate expressing mutant human TOR1A.
A short description of experiment [3]: small molecules captured by biotinylated probe aFGF2 – biochemical, small-molecule microarray, fluorescence 635/667, stem cell growth factor project, primary screen (AID 1067).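 Also: measures binding of biotinylated aFGF2 protein to printed compounds on slides; z-score merges feature fluorescence and signal-to-noise across triplicate slides.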 The settings on record: higher = more signal.
A short description of experiment [4]: small molecules captured by biotinylated probe aFGF10 – biochemical, small-molecule microarray, fluorescence 635/667, stem cell growth factor project, primary screen (AID 1071).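 Also: score merges 667 nm spot intensity and signal to noise from triplicate slides.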 Particulars: higher = more signal.
Experiment [5] concerns the target Neurogenic locus notch homolog protein 2 (Homo sapiens) (UniProt Q04721). Nature of the experiment: small molecules binding Notch2 protein – biochemical, small-molecule microarray, 635 nm fluorescence, stem cell growth factors, primary screen (AID 1073). The settings on record: higher = more signal.
In experiment [6] the target is Pro-neuregulin-1, membrane-bound isoform (Homo sapiens) (UniProt Q02297). Briefly: small molecules binding neuregulin-1 protein – biochemical, small-molecule microarray, fluorescence 635/667, psychiatric disease protein project, primary screen (AID 1075).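 Also: score combines 667 nm spot fluorescence with signal to noise.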 Particulars: NRG1 binding, 635 nm fluorescence, higher = more signal.
Chain of Pro-neuregulin-1, membrane-bound isoform (Homo sapiens) (Q02297 whole entry, looked up, the tested form may be a part, canonical isoform): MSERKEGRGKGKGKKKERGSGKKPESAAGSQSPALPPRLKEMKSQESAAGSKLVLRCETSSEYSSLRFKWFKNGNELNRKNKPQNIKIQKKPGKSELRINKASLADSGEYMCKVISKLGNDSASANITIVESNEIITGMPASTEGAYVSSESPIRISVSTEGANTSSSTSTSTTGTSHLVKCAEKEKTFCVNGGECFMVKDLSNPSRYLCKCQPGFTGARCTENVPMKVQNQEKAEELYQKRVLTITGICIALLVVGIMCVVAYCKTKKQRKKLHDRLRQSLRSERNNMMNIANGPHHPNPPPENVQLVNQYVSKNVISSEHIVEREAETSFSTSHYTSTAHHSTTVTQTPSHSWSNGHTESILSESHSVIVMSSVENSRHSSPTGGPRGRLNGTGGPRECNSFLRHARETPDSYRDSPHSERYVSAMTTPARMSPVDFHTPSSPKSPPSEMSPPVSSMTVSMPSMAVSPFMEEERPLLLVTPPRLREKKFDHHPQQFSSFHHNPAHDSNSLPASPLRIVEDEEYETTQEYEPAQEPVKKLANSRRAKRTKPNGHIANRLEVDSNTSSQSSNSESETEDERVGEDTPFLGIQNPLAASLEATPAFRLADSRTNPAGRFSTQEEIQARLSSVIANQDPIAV
The test system of experiment [7] is Neuregulin-1 EGF-like domain. Briefly: small molecules binding NRG1 EGF domain – biochemical, small-molecule microarray, 635 nm fluorescence, primary screen (AID 1081).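 Also: binding of the protein to compounds printed on small-molecule microarray slides.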 Particulars: higher = more signal.
Experiment [8] can be described thus: FRG1 expression reporter modulators in myotubes – cell-based, C2C12 myotubes, firefly/Renilla luciferase, luminescence, FRG1 inhibition for FSHD, primary screen (AID 1084). The settings on record: FRG1 promoter luciferase, higher = more signal, called active from +8 up or from −8 down.
Experiment [9] is described as follows: small molecules captured by biotinylated probe aFST – biochemical, small-molecule microarray, fluorescence 635/667, stem cell growth factor project, primary screen (AID 1086).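 Also: score merges 667 nm fluorescence with signal-to-noise of each printed compound spot.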 Particulars: higher = more signal.
A short description of experiment [10]: binders of probe aHhip on microarray, primary screen, stem cell growth factor project, biochemical, small-molecule microarray, fluorescence 635/667 (AID 1087).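 Also: score merges spot fluorescence at 667nm with spot signal to noise ratio.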 The settings on record: higher = more signal.

Chain of Neurogenic locus notch homolog protein 2 (Homo sapiens) (Q04721 whole entry, looked up, canonical isoform): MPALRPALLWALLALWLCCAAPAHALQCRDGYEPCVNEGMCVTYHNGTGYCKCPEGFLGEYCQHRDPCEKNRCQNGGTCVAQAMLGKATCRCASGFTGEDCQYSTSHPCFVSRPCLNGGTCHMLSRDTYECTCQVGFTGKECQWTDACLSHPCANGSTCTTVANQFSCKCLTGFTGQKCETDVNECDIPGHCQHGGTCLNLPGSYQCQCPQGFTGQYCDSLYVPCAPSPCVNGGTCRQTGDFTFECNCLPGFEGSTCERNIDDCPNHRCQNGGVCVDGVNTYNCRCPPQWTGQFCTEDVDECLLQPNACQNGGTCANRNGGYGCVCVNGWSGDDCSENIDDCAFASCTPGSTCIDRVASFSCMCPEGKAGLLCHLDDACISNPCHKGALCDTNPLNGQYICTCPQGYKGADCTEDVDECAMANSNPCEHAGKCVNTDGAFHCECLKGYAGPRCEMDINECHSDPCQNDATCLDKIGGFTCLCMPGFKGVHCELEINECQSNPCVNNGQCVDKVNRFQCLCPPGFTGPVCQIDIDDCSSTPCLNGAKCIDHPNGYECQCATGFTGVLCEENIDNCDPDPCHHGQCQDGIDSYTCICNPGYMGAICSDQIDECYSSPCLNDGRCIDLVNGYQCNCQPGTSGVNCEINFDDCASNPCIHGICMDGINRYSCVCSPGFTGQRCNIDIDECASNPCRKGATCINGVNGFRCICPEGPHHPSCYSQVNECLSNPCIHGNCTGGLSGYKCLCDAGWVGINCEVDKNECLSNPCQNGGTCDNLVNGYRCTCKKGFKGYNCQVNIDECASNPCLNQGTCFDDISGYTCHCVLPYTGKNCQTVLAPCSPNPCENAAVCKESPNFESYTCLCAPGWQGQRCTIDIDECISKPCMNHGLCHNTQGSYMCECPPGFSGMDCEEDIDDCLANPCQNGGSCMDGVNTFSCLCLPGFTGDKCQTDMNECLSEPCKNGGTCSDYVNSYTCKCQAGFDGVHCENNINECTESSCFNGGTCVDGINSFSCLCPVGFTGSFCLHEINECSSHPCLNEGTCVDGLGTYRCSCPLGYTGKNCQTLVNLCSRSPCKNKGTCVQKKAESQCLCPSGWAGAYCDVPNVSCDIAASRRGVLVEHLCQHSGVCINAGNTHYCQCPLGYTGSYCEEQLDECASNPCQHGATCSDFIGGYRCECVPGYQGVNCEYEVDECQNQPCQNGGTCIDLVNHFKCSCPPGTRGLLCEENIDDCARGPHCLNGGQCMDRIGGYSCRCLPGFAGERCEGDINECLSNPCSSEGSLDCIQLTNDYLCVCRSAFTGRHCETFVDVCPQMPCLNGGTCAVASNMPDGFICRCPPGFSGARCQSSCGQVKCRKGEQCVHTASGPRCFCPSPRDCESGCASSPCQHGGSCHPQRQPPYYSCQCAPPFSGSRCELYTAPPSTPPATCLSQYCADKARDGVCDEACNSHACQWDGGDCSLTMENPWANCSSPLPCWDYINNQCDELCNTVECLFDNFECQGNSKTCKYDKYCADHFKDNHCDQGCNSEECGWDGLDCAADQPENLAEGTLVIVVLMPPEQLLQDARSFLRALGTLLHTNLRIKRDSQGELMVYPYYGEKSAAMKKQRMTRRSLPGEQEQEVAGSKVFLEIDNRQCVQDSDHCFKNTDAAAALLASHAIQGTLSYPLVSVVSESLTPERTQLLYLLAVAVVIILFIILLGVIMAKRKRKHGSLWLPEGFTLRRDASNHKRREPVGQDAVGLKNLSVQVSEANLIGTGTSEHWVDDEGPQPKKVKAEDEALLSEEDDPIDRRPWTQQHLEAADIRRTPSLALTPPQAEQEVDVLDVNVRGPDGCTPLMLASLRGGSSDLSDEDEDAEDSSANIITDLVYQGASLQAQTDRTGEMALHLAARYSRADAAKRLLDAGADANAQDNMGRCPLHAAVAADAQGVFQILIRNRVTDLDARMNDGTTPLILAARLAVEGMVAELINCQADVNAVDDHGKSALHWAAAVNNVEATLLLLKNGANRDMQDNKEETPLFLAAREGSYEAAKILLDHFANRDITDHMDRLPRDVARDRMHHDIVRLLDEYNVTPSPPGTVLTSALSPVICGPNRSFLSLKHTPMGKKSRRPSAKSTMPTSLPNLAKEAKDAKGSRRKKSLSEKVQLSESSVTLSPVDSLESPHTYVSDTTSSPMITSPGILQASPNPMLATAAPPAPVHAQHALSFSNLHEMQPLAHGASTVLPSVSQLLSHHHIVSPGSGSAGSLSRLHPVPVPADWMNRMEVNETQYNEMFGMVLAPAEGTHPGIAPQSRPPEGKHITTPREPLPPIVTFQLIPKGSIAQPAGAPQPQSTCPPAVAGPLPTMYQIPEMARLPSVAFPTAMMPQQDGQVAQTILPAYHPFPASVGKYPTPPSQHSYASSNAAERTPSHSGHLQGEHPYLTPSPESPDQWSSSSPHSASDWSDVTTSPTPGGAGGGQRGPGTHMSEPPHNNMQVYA

For the molecule `COC(=O)[C@@]1(Cc2ccc(F)cc2)[C@H]2c3cc(C(=O)N(C)C)n(CC4CC4)c3C[C@H]2CN1C(=O)c1ccccc1`, the composite z-score was 2.43 in [1]; 1.04 in [2]; 0.833 in experiment [3]; 1.27 in experiment [4]; 1.58 in [5]; 1.6 in experiment [6]. Further, the composite z-score in experiment [7] stood at 1.26; in experiment [9], 2.76; in experiment [10], 0.741. In addition, the z-score in experiment [8] was -0.115 (inactive).

As for `CC(C)C[C@@H]1NC(=O)[C@H]2C[C@@H](C(=O)NCCCCCCN)[C@@H](c3ccc(O)cc3)N2C1=O`, the composite z-score was 0.839 in [1]; 0.252 in [2]; -0.0212 in experiment [3]; -0.0652 in experiment [4]; -0.277 in experiment [5]; 0.612 in [6]. Moreover, the composite z-score in experiment [7] was 1.1; in experiment [9] it was 0.472; in experiment [10], 0.134. In experiment [8], the z-score was -0.811 (inactive).

`Cc1ccc(S[C@]2(C(=O)NCC(F)(F)F)CC(=O)N(C(C)C)[C@@H]2c2ccc(CO)cc2I)cc1`: the composite z-score in experiment [1] was 0.163; in experiment [2], -0.98; in experiment [3], -0.04; in [4], 0.0063; in experiment [5], -0.806; in experiment [6], 1.08. The composite z-score was -0.395 in experiment [7], -0.349 in [9] and -0.374 in experiment [10]. The z-score in [8] is -0.0636 (inactive).

On to `COCCOC(=O)N1C(=O)[C@@]2(c3ccccc31)[C@H](c1ccccc1OCCO)N1[C@H](c3ccccc3)[C@H](c3ccccc3)OC(=O)[C@H]1[C@@H]2C(=O)Nc1nc2ccccc2s1`, for which the composite z-score is -0.223 in [1]; 1.03 in [2]; 0.0186 in experiment [3]; 1.11 in [4]; 1.02 in experiment [5]; 0.961 in experiment [6]. Further, the composite z-score in experiment [7] was 1.21; in experiment [9], 0.215; in [10], 0.0274. Moreover, in experiment [8], the z-score is -1.02 (inactive).

Take `O=C1OCC=C[C@H]2OC34C=CCN(CCN5CCOCC5)C(=O)[C@H]3N(CCCO)C(=O)[C@@H]4[C@@H]12` (stereo not given in full): the composite z-score is -0.206 in [1]; -0.426 in experiment [2]; -0.139 in [3]; -0.02 in [4]; -0.146 in [5]; -0.125 in [6]. Also, the composite z-score in experiment [7] is 0.59; in experiment [9] it was -0.382; in [10] it was -0.0003. Moreover, the z-score in experiment [8] is 1.78 (inactive).

`CC(C)C[C@@H]1NC(=O)[C@@H]2C[C@H](C(=O)NCCCCCN)[C@H](c3cccc(OCCO)c3)N2C1=O`: the composite z-score in experiment [1] was 0.235; in experiment [2], -0.0087; in [3], 0.0465; in [4] it was 0.796; in experiment [5] it was 0.128; in experiment [6], 1.4. Also, the figures for the composite z-score in [7], in experiment [9] and in experiment [10] were 1.29, 0.393 and 0.28, respectively. Further, in [8], the z-score is -0.284 (inactive).

In the case of `COc1ccc(NN2C(C(O)c3ccc([N+](=O)[O-])cc3)C=CC3C(=O)N(C4CCCCC4)C(=O)C32)cc1` (stereo not given), the composite z-score in experiment [1] is 0.091; in [2], -0.174; in [3] it was -0.0782; in experiment [4], 0.389; in experiment [5], 0.901; in experiment [6], 0.348. Also, the values for the composite z-score in [7], in experiment [9] and in experiment [10] were 0.755, 0.844 and -0.0346, respectively. Also, in experiment [8], the z-score is -0.068 (inactive).

Consider `CC(C)C(=C=CC[C@@H](O)c1ccccc1OCCO)CCO`, for which the composite z-score in [1] is -0.386; in experiment [2], -0.193; in [3] it was -0.115; in [4] it was 0.269; in experiment [5], 0.0761; in experiment [6] it was 1.71. The composite z-score was 1.36 in [7], 0.285 in [9] and -0.214 in experiment [10]. Further, in [8], the z-score is -1.6 (inactive).

Consider `COc1ccc(C(O)C2C=CC3C(=O)N(c4ccccc4)C(=O)C3N2Nc2ccc(C(C)C)cc2)cc1OCc1ccccc1` (stereo not given), for which the composite z-score in [1] turned out to be 0.838; in [2], 0.369; in [3], 0.227; in experiment [4], 1.08; in experiment [5], 1.61; in [6], 1.26. In addition, the composite z-score in [7] was 1.1; in experiment [9], 1.62; in experiment [10], -0.168. For the same molecule, the z-score in [8] is -1.44 (inactive).

Regarding `COC(=O)[C@@]1(Cc2ccccc2)[C@H]2c3cc(C(=O)N(C)C)n(CCSCCO)c3C[C@H]2CN1C(=O)c1ccccc1`, the composite z-score is -0.303 in [1]; 1.07 in [2]; 0.0413 in experiment [3]; 0.689 in [4]; 1.17 in [5]; 1.28 in experiment [6]. The composite z-score in experiment [7] was found to be 1.24; in experiment [9] it was 0.335; in [10], 0.347. The z-score in experiment [8] was 1.27 (inactive).

On to `C=CCOC(=O)[C@@H]1[C@H]2C(=O)O[C@H](c3ccccc3)[C@H](c3ccccc3)N2[C@H](c2ccc(OCCOC(=O)[C@@H]3C[C@@H]4C(=O)N[C@@H](Cc5ccccc5)C(=O)N4[C@@H]3c3ccc(O)cc3)cc2)[C@@]12C(=O)Nc1ccc(I)cc12`, for which the composite z-score in experiment [1] is -0.219; in experiment [2], 0.602; in experiment [3], -0.0944; in experiment [4], 0.302; in [5], 0.825; in experiment [6], 0.612. For the same molecule, the composite z-score in experiment [7] amounted to 1.14; in experiment [9] it was 0.11; in experiment [10], 0.238. Also, in experiment [8], the z-score was 1.42 (inactive).

Consider `CN1C(=O)C2C=CC(C(O)C3CCCCC3)N(Nc3ccc([N+](=O)[O-])cc3[N+](=O)[O-])C2C1=O` (stereo not given), for which the composite z-score in experiment [1] was 0.0318; in [2] it was 0.548; in [3], 0.0331; in [4] it was 0.752; in experiment [5] it was 1.6; in experiment [6] it was 1.59. Further, the composite z-score in [7] is 1.32; in experiment [9], 1.51; in [10], 0.236. Besides, in [8], the z-score is 0.358 (inactive).

Take `[N-]=[N+]=NCc1ccccc1C[C@]1(C(=O)N2CCOCC2)N=C(c2ccc(OCCCO)cc2)O[C@H]1c1ccccc1N=[N+]=[N-]`: the composite z-score in experiment [1] worked out at 0.0631; in experiment [2], 1.43; in experiment [3], 0.136; in [4], 1.12; in experiment [5], 1.55; in [6], 0.872. Further, the composite z-score in [7] was determined as 1.29; in experiment [9] it was 2.05; in experiment [10], 0.259. Further, the z-score in experiment [8] is -0.395 (inactive).

As for `O=C(NCc1ccccc1)[C@@H]1c2ccccc2C(=O)N(CC23CC4CC(CC(C4)C2)C3)[C@H]1c1ccc(CO)cc1`, the composite z-score in experiment [1] was -0.906; in experiment [2] it was 0.0469; in experiment [3], -0.0494; in experiment [4], 0.484; in experiment [5], 1.01; in experiment [6] it was 1.45. In addition, the composite z-score in [7] is 1.2; in [9], 0.193; in [10], -0.0994. The z-score in [8] was -3.34 (inactive).
